Screening data from PubChem.
DT40 TDP1 no CPT = qHTS for Inhibitors of human tyrosyl-DNA phosphodiesterase 1 (TDP1): qHTS in cells in absence of CPT; DT40 Tdp1-/- hTDP1 cells, no CPT, ATP luminescence, 48 h; actives 15% (n = 420,000); AID 686978, 2013; Potency, µM (highest dose often 46.2 µM), for inactives: at the highest dose activity change, negative = growth inhibition, most hits filed as inhibitors; also: nearly all actives have a fitted effect of over 55% in size
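No-CPT arm: Tdp1-/-;hTDP1 DT40 cells (400/well) plus compounds, incubated ≥48 hr at 37 °C. Readout CellTiter-Glo luminescence.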
DT40 TDP1 CPT = DT40-hTDP1 cell growth loss with CPT; chicken DT40 Tdp1-/-;hTDP1 cells + 20 nM CPT, ATP luminescence, 48 h; Potency, µM (titrated, usually from 46.2 µM), for the others: at the highest dose activity change, negative = growth inhibition, actives largely listed as inhibitors; actives 12% (n = 420,000); AID 686979; also: nearly all actives have a fitted effect of over 55% in size
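Chicken DT40 Tdp1-/- cells complemented with human TDP1, 400 cells/well, exposed to compounds plus 20 nM camptothecin for at least 48 h at 37 C; viability read as ATP content by CellTiter-Glo luminescence.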
Gal4-VP16 FLuc = counter-screen for ROR gamma inhibitors: Gal4-VP16 reporter. Drosophila S2 Gal4-VP16 UAS-luciferase, luminescence, 20 h. Potency, µM (top dose mostly 53.6 µM), inactives show at the top dose activity, negative = inhibition, most hits filed as inhibitors. actives 3.5% (n = 310,000). AID 2546;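 also: Gal4-VP16 expression switched on by copper sulfate through the metallothionein promoter; nearly all actives have a fitted effect of over 50% in size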
RORgamma inh = ROR gamma (mouse) transcription inhibition; actives 5.4% (n = 310,000); Drosophila S2 Gal4-RORgamma UAS-luciferase reporter, 20 h; P51450; Potency, µM (top dose mostly 53.6 µM), for inactives: top-dose activity change, negative = inhibition, actives largely listed as inhibitors; also: nearly all actives have a fitted effect of over 60% in size
Target sequence (P51450 whole entry, looked up, the tested form may be a part): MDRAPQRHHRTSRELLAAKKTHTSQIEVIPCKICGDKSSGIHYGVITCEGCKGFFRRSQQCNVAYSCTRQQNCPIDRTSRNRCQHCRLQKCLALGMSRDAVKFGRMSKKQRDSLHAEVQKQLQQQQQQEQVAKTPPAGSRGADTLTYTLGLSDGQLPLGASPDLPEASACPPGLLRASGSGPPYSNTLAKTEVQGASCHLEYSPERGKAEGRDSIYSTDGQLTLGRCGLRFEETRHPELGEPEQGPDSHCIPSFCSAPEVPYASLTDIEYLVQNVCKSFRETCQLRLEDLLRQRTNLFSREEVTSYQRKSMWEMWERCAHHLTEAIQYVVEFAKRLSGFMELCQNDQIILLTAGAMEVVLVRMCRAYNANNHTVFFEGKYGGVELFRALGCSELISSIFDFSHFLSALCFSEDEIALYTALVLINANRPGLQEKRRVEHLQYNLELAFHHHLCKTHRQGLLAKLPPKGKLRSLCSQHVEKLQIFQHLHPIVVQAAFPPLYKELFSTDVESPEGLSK
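Luciferase reporter read in Schneider cells carrying Gal4-RORγ (mouse) and UAS-Photinus luciferase; cells given compound 1 h before 700 uM copper sulfate induction, then incubated 20 h at ambient temperature.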
ELG1 repair inh = blocks ELG1-dependent DNA repair in HEK293T cells; AID 504467; actives 2.3% (n = 330,000); Potency, µM (top dose mostly 46.1 µM), inactives show at the highest dose activity change, negative = inhibition, hits mostly inhibitors; HEK293T ELG1-luciferase reporter, luminescence, 16 h; DNA damage induced by 5-fluorouridine; also: nearly all actives have a fitted effect of over 55% in size
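Quantitative HTS, concentration-response format. 2,000 cells/well co-treated with 5-fluorouridine and compound, 16 hr in 5% CO2 at 37 °C; ONE-Glo luminescence read after 30 min.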
ALOX12 inh = inhibitors of human 12S-lipoxygenase ALOX12. purified 12hLO, xylenol orange hydroperoxide absorbance. Potency, µM (doses to about 108 µM), without a hit: top-dose activity change, negative = inhibition, hits mostly inhibitors. actives 1.1% (n = 580,000). AID 1671190
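Hydroperoxide product was detected by ferrous iron/xylenol orange as the 573 to 405 nm absorbance ratio. Arachidonic acid at 40 uM (final) was turned over for 30 min at room temperature by 150 nM human 12hLO, pH 7.0 Hepes buffer, after 15 min compound preincubation.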
* = called active by the depositor; ? = inconclusive; · = no result given; ! = not active in a repeat; [ ] = dose if it differs, or a comment. This is a sample that favours compounds with a hit; in the whole collection about 15% have one here. Calls follow the shape of the dose curve; as a rule, active = well fitted curve in the direction sought with a large enough effect; inconclusive = small, poorly fitted or top-dose-only effect, or another doubt; inactive = no such curve, though single readings can be large; an effect the other way counts as inactive or inconclusive. % is scaled to controls: 0 for no effect and ±100 for the full control effect; potency is read from the fitted curve at half-maximal effect.

SMILES	DT40 TDP1 no CPT	DT40 TDP1 CPT	Gal4-VP16 FLuc	RORgamma inh	ELG1 repair inh	ALOX12 inh
COc1ccc(-c2nnn(CC(=O)N(Cc3ccccc3Cl)C(C(=O)NCC3CCCO3)c3ccco3)n2)cc1 (centres undefined)	18µM*	?	-13%	23%	-4%	?
CCCCCN1CC(=O)N2[C@@H](Cc3c([nH]c4ccccc34)C2(C)C)C1=O	?	?	-4%	20%	3%	2%
CCOc1ccc(NS(=O)(=O)c2ccc(C(=O)N(C)CC(=O)Nc3ccc(OC)cc3)cc2)cc1	?	13µM*	·	·	6%	-14%
COc1cccc(OC)c1C(=O)Nc1cccc(-c2nc3cc(Cl)ccc3o2)c1	·	·	·	·	·	0%
Cc1ccc2oc(=O)n(Cc3ccccc3OC(C)C)c2c1	15µM*	?	?	-10%	-5%	0%
COc1ccc(C(=O)C(CN2CCOCC2)c2ccccc2)cc1 (centres undefined)	3.3µM*	2.9µM*	?	13µM*	?	-25%[57.4 µM]
Cc1ncc(CN2CCC(C3(c4cccnc4)NC(=O)NC3=O)CC2)[nH]1 (centres undefined)	·	·	·	·	·	13%
COCC(=O)NC1CCc2nnc(C3CC3)n2CC1 (centres undefined)	·	·	·	·	·	64%
O=C(NC1CCCC1)c1ccc(CSc2nc3ccncc3n2Cc2ccc(F)cc2)cc1	16µM*	?	-16%	29%	?	1%
CCc1ccc2c(c1)c1nnc(NN)nc1n2CC	18µM*	?	-24%	-30%	16µM*	153%
CSc1nc2ccccc2c(=O)n1CC(=O)c1ccccc1C	·	·	·	·	·	3%
CCOc1ccc(CN(C)CC(O)COC(c2ccc(OC)cc2)c2ccc(OC)cc2)cc1 (centres undefined)	18µM*	?	?	?	?	?
Cc1ccccc1SC1CCN(c2cc(C3CC(O)C3)ncn2)CC1 (centres undefined)	·	·	·	·	·	16%
Cc1ccccc1Nc1nc(N)nc(CSc2nc3ccccc3c(=O)n2C)n1	8.2µM*	9.2µM*	10%	26%	?	0%
CC1(C)C(=O)Nc2ccccc2N1C(=O)Cn1ncc(Cl)c(Cl)c1=O	23µM*	23µM*	?	?	?	8%
O=C(c1ccncc1)N1CCCCCC1c1nnc(-c2ccccc2)o1 (centres undefined)	·	·	·	·	·	22%
O=C(NCc1cccnc1)c1ccc(-c2ccc(N3CCSCC3)nc2)cc1	·	·	·	·	·	34%
COc1ccc(OC)c(NC(=O)c2c(NC(=O)CNCc3ccco3)sc3c2CCC3)c1	3.7µM*	-113%	2.2µM*	?	-23%	0%
COCCOCc1nc(C2CCCCN2C(=O)Nc2cccc(Cl)c2)no1 (centres undefined)	·	·	·	·	·	45%
COc1ccc(Cl)cc1-c1cc(C(=O)Nc2ccc(F)cc2)[nH]n1	-10%	?	·	·	·	-4%
CCCN1C(=O)C2(c3ccccc31)c1c(oc3ccc(F)cc3c1=O)C(=O)N2CCCOC(C)C (centres undefined)	?	21µM*	·	·	·	-23%
CCOc1ccccc1NC(=O)c1cc2c(Cl)nc3ccccc3c2s1	-3%	13%	·	·	·	0%
CC(C)(C)OC(=O)C[C@H]1C/C=C\C[C@H](CC(=O)N[C@H](CO)Cc2ccccc2)C(=O)N[C@H](C(C)(C)C)COC1=O	?	?	·	·	-23%	16%
Cn1c(=O)c2c(nc(SCC(=O)Nc3ccccc3)n2Cc2ccccc2F)n(C)c1=O	?	?	·	·	·	-41%
CCOC(=O)c1ccc(NC(=O)c2cccc(S(=O)(=O)N3c4ccccc4CC3C)c2)s1 (centres undefined)	6.5µM*	16µM*	?	?	21µM*	-5%
SMILES	DT40 TDP1 no CPT	DT40 TDP1 CPT	Gal4-VP16 FLuc	RORgamma inh	ELG1 repair inh	ALOX12 inh
COc1cccc(-c2nc(NC3CC3)c3ccccc3n2)c1	21µM*	16µM*	7%	4%	·	?
CCOC(=O)c1c(NC(=O)C(C)N2CCN(S(=O)(=O)c3cccs3)CC2)sc2c1CCC(C)C2 (centres undefined)	5.8µM*	8.2µM*	-1%	-4%	?	-11%
O=C(C1CCCN(S(=O)(=O)c2ccc(Br)s2)C1)N1CCN(c2ccc(F)cc2)CC1 (centres undefined)	12µM*	18µM*	·	·	·	-27%
O=C(CSc1ccccn1)N/N=C/C=C/c1ccccc1	-21%	-11%	16µM*	?	?	3%
CC(C)N(Cc1ccccc1)C(=O)CN1C(=O)CSc2ccc(S(=O)(=O)N3CCCC3)cc21	-82%	12µM*	·	·	·	-2%
C=CCn1c(-c2csc3ccccc23)n[nH]c1=S	-12%	-5%	6.3µM*	3.5µM*	-6%	?
CC(C)(C)c1csc(NNC(=O)c2ccc(Br)cc2)n1	?	?	2.8µM*	1.3µM*	-16%	0%
CCOc1ccc(-c2csc(NC(=O)c3ccc(S(=O)(=O)N4CCc5ccccc5C4)cc3)n2)cc1	-11%	-15%	-1%	28%	6%	-9%
O=C(c1ccc2c(=O)n(Cc3ccco3)c(=S)[nH]c2c1)N1CCN(Cc2ccc3c(c2)OCO3)CC1	11µM*	14µM*	·	·	·	·
COc1cccc(CC2(CO)CCCN(Cc3ccccc3-c3ccco3)C2)c1 (centres undefined)	?	?	-16%	?	7%	-3%
Cc1nn(-c2ccccc2)c(N)c1C1(O)C(=O)N(C)c2ccccc21 (centres undefined)	?	23µM*	-6%	6%	-10%	-2%
S=c1[nH]nc(CCc2ccc(Cl)cc2)o1	-22%	-24%	?	7.9µM*	19%	?
COc1ccc(/C=C2\SC(N3CCc4ccccc4C3)=NC2=O)cc1	?	?	-11%	2%	-2%	-24%
COc1ccc(OC)c(NC(=O)N2CC(C)Oc3ccc(C)cc32)c1 (centres undefined)	21µM*	?	·	·	·	-4%
COc1ccc(Cl)cc1NC(=O)CN(C)C(=O)c1ccc2c(c1)OCCO2	?	-25%	·	·	-1%	-22%
O=C(Cc1ccccc1)NNC(=O)c1cnccn1	-5%	4%	?	-8%	-1%	-9%
CCC(=O)Nc1ccc2nc(SCc3ccc(F)cc3)sc2c1	·	·	·	·	·	14µM*
Cc1ccccc1Nc1nc(N)nc(CSc2nc3ccccc3c(=O)n2CCCO)n1	18µM*	?	2%	-25%[10 µM]	?	12%
CCC(C)(C)C1CCc2[nH]nc(C(=O)NN)c2C1 (centres undefined)	?	-22%	-14%	-1%	?	-1%
CCOc1ccc(CNC(=S)Nc2ccccc2)cc1Cl	?	?	5.6µM*	5.6µM*	-18%	?
CC(=O)Nc1ccc(C(=O)OCC(=O)N(c2ccccc2)C2CCS(=O)(=O)C2)cc1 (centres undefined)	-13%	-3%	·	·	8%	1%
